Source: PubChem BioAssay (The Scripps Research Institute Molecular Screening Center)
This is a sample that favours compounds with a hit; in the whole collection about 3.5% have one here.
GPR151 ag: activates the human receptor GPR151 | AID 1508602 | 650,000 tested, 1% active | Q8TDV0 | activation, % at 11.2 µM | PathHunter beta-arrestin GPR151 cells, luminescence; in the data active = activation above about 4.9%;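 note: 0% = median of compound wells and 100% = cells with positive control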
FBW7 act: activators of human E3 ligase FBW7; AlphaScreen FBW7–phospho-cyclin E peptide binding, activator screen; normalized activity (activation), % at 26.1 µM; AID 1259310; 650,000 tested, 0.13% active; in the data active = normalized activity above about 1.9%;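 note: purified mutant Fbw7 with reduced substrate affinity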
Target sequence (Q969H0 whole entry, looked up): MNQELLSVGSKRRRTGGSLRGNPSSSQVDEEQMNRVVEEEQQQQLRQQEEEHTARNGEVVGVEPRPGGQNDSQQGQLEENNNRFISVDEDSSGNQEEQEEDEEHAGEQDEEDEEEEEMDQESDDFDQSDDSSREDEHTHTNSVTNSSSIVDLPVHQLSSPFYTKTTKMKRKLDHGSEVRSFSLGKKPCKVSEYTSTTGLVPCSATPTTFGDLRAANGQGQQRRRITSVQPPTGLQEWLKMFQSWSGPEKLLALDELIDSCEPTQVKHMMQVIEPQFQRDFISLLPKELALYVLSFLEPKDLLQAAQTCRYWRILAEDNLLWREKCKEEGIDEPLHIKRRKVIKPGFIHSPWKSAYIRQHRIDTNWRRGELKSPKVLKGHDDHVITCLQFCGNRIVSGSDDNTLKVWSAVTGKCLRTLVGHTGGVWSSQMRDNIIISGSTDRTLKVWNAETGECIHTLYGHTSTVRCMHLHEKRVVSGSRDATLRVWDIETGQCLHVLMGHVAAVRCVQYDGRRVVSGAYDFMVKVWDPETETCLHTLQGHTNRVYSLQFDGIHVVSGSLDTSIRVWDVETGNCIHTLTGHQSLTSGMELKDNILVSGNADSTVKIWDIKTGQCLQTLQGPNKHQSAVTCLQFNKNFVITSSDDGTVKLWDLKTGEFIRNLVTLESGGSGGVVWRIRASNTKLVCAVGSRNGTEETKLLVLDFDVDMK
TEAD-YAP inh: TEAD-YAP interaction inhibition; HEK-TIYL cells, TEAD-Gal4/YAP UAS-luciferase luminescence; inhibition, % at 9.12 µM; 640,000 tested, 1.4% active; in the data active = inhibition above about 32%;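 note: 0% = median of test compound wells and 100% = reference inhibitor wells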
MITF inh: inhibitors of human MITF | O75030 | AlphaScreen MITF homodimerization, bead proximity signal | inhibition, % at 2.6 µM | 650,000 tested, 0.91% active; in the data active = inhibition above about 50%;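 note: 0% = vehicle wells with protein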
The depositor's hits bear a star; ! = not active in a repeat.

SMILES | GPR151 ag | FBW7 act | TEAD-YAP inh | MITF inh
Nc1ccc2nc(SCC(=O)N3CCN(c4ccc(Cl)cc4)CC3)sc2c1 | 2 | 0 | 51* | 8
COC(=O)c1ccc(C)c(NS(=O)(=O)c2ccc(OC)c(OC)c2)c1 | 1 | 0 | -1 | 4
Cn1c(=O)oc2cc(S(=O)(=O)NCCN3CCN(c4ccccc4F)CC3)ccc21 | 0 | 0 | 1 | 14
Cc1cc(C)c2c3c(sc2n1)C(=O)N(c1cccc(Cl)c1)CC(=O)N3 | 1 | 0 | 0 | 12
N#Cc1c(-n2ncnc2-c2cccs2)sc2c1CCCCC2 | 1 | 0 | 64* | 22
Cc1ccc(NC(=O)CCN2CCC(C)CC2)cc1 | -1 | 2.3* | 10 | 12
CN(CCC#N)c1ccc(/C=C(\C#N)c2ccccn2)cc1 | -4 | 0 | 49* | -1
Cc1ccc(C(=O)NCS(=O)(=O)C2CCCCC2)cc1 | 0 | 0 | 8 | -3
Cc1ccc(-n2ncc3c(NC(c4ccccc4)c4ccccc4)ncnc32)c(C)c1 | 1 | 0 | -3 | -2
O=C(Cn1cnc2c(nnn2-c2ccc(Cl)cc2)c1=O)NCc1ccco1 | -1 | 0 | -7 | 5
COc1ccccc1C(=O)Nc1nc2ccccc2s1 | -11 | 0 | 95* | 6
O=C(c1ccc(F)cc1)N1CCN(c2cc(N3CCCC3)c(F)cc2[N+](=O)[O-])CC1 | -1 | 0 | 12 | 15
COc1ccccc1OCC(=O)Nc1ncc(Cc2ccc(Br)cc2)s1 | 3 | 1 | 4 | 11
CCN(CC)S(=O)(=O)c1ccc2nc(Cc3ccccc3)[nH]c2c1 | 0 | 0 | 5 | 11
Nc1c(C(=O)Nc2ccc(Oc3ccccc3)cc2)sc2nc3c(cc12)C(=O)CCC3 | 0 | 0 | 37* | 25
COC(=O)C1=CN(Cc2ccc(Cl)cc2)C=C(C(=O)OC)C1c1ccc(OC)c(OCc2ccccc2)c1 | -2 | 0 | 55* | -13
CC(=O)c1cc2c(cc1NS(=O)(=O)c1ccc(C)cc1)OCCO2 | 0 | 0 | 37* | 11
COc1cc(NC(=O)c2sc3ncnc(N4CCN(c5ccccc5F)CC4)c3c2C)cc(OC)c1OC | 1 | 0 | 32* | 19
O=C(NCc1ccc(Cl)cc1)C1CC(=O)N(Nc2ccccc2)C1 (stereo unspecified) | 1 | 0 | 9 | -5
COc1ccc(OC)c(NC2=C(Cl)C(=O)N(Cc3ccccc3)C2=O)c1 | -2 | 0 | 9 | 26
COc1ccc(/C=C(\C#N)C(=O)OCC(=O)Nc2ccc(F)cc2Cl)cc1 | 1 | 0 | -1 | 20
COc1ccc(C2C(=O)c3ccccc3C2=O)cc1 | -1 | 0 | -4 | 7
CN(c1ncnc2c1cnn2-c1ccccc1)C1CCCCC1 | 1 | 0 | 93* | -2
Cc1ccc2nc(/C(C#N)=C/c3ccccc3O)[nH]c2c1 | -9 | 0 | 97* | 6
Cn1cc(-c2ccc3cnc(Nc4ccc(-n5cnc(N6CCOCC6)n5)cc4)nc3c2OCCN2CCOCC2)cn1 | -2 | 0 | 96* | 33
SMILES | GPR151 ag | FBW7 act | TEAD-YAP inh | MITF inh
CC1(C)CC(N2CCCC2)=CC(=[N+]2CCCCCC2)C1 | -1 | 0 | 66* | 17
COC(=O)CCC(=O)Nc1ccc(-c2nc3ccc(C)cc3s2)cc1 | -2 | 0 | 72* | -1
CCCCCC1CCC(c2ccc(C(=O)Nc3nncs3)cc2)CC1 (stereo unspecified) | 0 | 0 | -1 | 1
COCCNc1nc(-c2ccccc2F)nc2ccccc12 | 0 | 0 | 24 | 9
Oc1ccc(-c2cnc(-c3ccc(O)cc3)nc2)cc1 | -2 | 0 | 95* | 4
CCN(CC)c1nc2cc(OC)ccc2cc1C#N | -1 | 2.3* | 23 | -17
Cc1cc(Nc2cc(Nc3ccccc3C(N)=O)ccn2)ccc1N1CCOCC1 | 2 | 0 | 34* | 17
CC(C)NC(=O)NC(=O)COc1ccccc1C#N | -1 | 0 | -35 | -5
Fc1cnc(Nc2ccc(CN3CCCCC3)cc2)nc1-c1cc(N2CCOCC2)cc(C(F)(F)F)c1 | 2 | 0 | 42* | 15
Cc1ccc(NC(=O)C2C3C=CC4(O3)C2C(=O)N(C(C)(C)C)C4C(=O)NC2CCCC(C)C2C)cc1Cl (stereo unspecified) | 0 | 0 | -7 | -3
Cc1ccc2[nH]c(=O)c(CN(CC3CCCO3)S(=O)(=O)c3ccccc3)cc2c1 (stereo unspecified) | 0 | 0 | -4 | -13
COC(=O)c1ccc(Cl)c(NS(=O)(=O)c2ccc(C)cc2)c1 | -2 | 1 | 57* | 12
COc1ccc(-c2nc3ccccc3n2C)cc1 | -8 | 0 | 32* | 12
Cc1cc(OCC(=O)Nc2ccc(C(=O)OC3CCCCC3)cc2)ccc1Cl | 2 | 0 | 84* | 18
CCN(CC)/C(C)=N\S(=O)(=O)c1ccc(Cl)cc1 | 1 | 0 | 12 | 1
Cc1ccc(-c2cccc3cnc(Nc4cccc(C(=O)NC5CC5)c4)nc23)cn1 | 1 | 0 | 33* | 30
CC(=O)Nc1nc(-c2ccc3c(c2)CCN3C(=O)C2CCCCC2)c(C)s1 | 1 | 0 | 78* | 20
COc1ccc(Nc2nc(C)cc(C)n2)c(OC)c1 | 0 | 0 | 3 | 12
CCOC(=O)c1ccc(N2C(=O)CC(N3CCN(c4ccccc4Cl)CC3)C2=O)cc1 (stereo unspecified) | 1 | 0 | 0 | 9
CCOc1cc(-c2nc3c(=O)n(C)c(=O)nc-3n(C)n2)ccc1OC(C)C | -3 | 0 | 95* | 21
Oc1ccc(/C=N/NC(=S)Nc2cccnc2)c(O)c1 | 0 | -1 | 4 | 119*
COc1ccc(C(=O)Cn2c(N3CCOCC3)nc3c2c(=O)n(C)c(=O)n3C)cc1 | 1 | 0 | -16 | -9
c1ccc(Nc2ncnc3nc(Nc4ccc(N5CCOCC5)cc4)[nH]c23)cc1 | 1 | 0 | -6 | -12
CN(C)c1cccc(Nc2nccc(Nc3ccc(N4CCOCC4)cc3)n2)c1 | 2 | 0 | 39* | 4
CCOC(=O)CSc1ncnc2scc(-c3ccc(F)cc3)c12 | 0 | 2.4* | -15 | -15
SMILES | GPR151 ag | FBW7 act | TEAD-YAP inh | MITF inh
CN(C)c1ccc(-c2nc3ccccc3[nH]2)cc1 | -10 | 0 | 96* | 21
O=C(CCc1ccccc1)NC(c1ccc2c(c1)OCO2)c1ccc2cccnc2c1O (stereo unspecified) | -1 | -1 | 83* | 16
CC(C)N(CCNc1nc(Nc2ccc(-n3ccnc3)cc2)nc2c1ncn2C(C)C)C(C)C | -1 | 1 | 60* | 5
COc1ccc(C(=O)OCC2CC(c3ccccc3)=NO2)cc1OC (stereo unspecified) | 0 | 0 | -7 | -1
COCCCN1C(=O)CC(CC(=O)N2CC3CCCC2C3)(c2ccccc2C)C1=O (stereo unspecified) | 1 | 0 | 2 | 6
O=C(CC1(O)C(=O)N(Cc2ccccc2)c2ccccc21)c1ccccc1 (stereo unspecified) | -1 | 0 | 1 | 5
O=C(NCCCCCCNC(=O)Nc1cccnc1)Nc1cccnc1 | 0 | 0 | 57* | -5
CC12CCC(C(=O)Nc3ccc4c(c3)OCCO4)(CC1=O)C2(C)C (stereo unspecified) | 0 | 0 | 62* | 2
N#Cc1ccsc1NC(=O)c1ccccc1 | -3 | 0 | -12 | -13
